Results: PubChem BioAssay (NCI)
The panel holds about 83,000 compounds, 20% with a hit somewhere; the sample as a whole holds those more often.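 Single-dose data. Exposure time 48 hours. Values below 10 considered active.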 Active and inactive are the calls of the source.

Legend:
Experiment in all cases: NCI-60 one-dose screen, 48 h (100 = growth as untreated, 0 = no growth, -100 = all killed)
HCT-15 colon = tested on: HCT-15 colon
HT29 colon = tested on: HT29 colon
SNB-75 CNS = tested on: SNB-75 CNS
SNB-19 CNS = tested on: SNB-19 CNS
U251 CNS = tested on: U251 CNS
PC-3 prostate = tested on: PC-3 prostate
SK-MEL-5 melanoma = tested on: SK-MEL-5 melanoma
UACC-62 melanoma = tested on: UACC-62 melanoma
LOX IMVI melanoma = tested on: LOX IMVI melanoma
SK-MEL-28 melanoma = tested on: SK-MEL-28 melanoma
SK-MEL-2 melanoma = tested on: SK-MEL-2 melanoma
EKVX NSCLC = tested on: EKVX NSCLC
SN12C renal = tested on: SN12C renal
UO-31 renal = tested on: UO-31 renal
TK-10 renal = tested on: TK-10 renal
ACHN renal = tested on: ACHN renal
CAKI-1 renal = tested on: CAKI-1 renal
A498 renal = tested on: A498 renal
CCRF-CEM leukemia = tested on: CCRF-CEM leukemia
MOLT-4 leukemia = conditions: 10 µM unless noted

Measured: growth

COc1cc(CNC(=O)C[C@H](C)CCC=C(C)C)ccc1OCc1cn(-c2ccc(Cl)c(Cl)c2)nn1
inactive: HCT-15 colon; 10 µM unless noted 29.4% | HT29 colon; 10 µM unless noted 78.3% | SNB-75 CNS; 10 µM unless noted 47.2% | SNB-19 CNS; 10 µM unless noted 81.3% | U251 CNS; 10 µM unless noted 48.2% | PC-3 prostate; 10 µM unless noted 65.9% | SK-MEL-5 melanoma; 10 µM unless noted 71.9% | UACC-62 melanoma; 10 µM unless noted 69.3% | LOX IMVI melanoma; 10 µM unless noted 50.6% | SK-MEL-28 melanoma; 10 µM unless noted 89.3% | SK-MEL-2 melanoma; 10 µM unless noted 93.7% | EKVX NSCLC; 10 µM unless noted 77.2% | SN12C renal; 10 µM unless noted 38.2% | UO-31 renal; 10 µM unless noted 60.8% | TK-10 renal; 10 µM unless noted 90.7% | ACHN renal; 10 µM unless noted 71.5% | CAKI-1 renal; 10 µM unless noted 64% | A498 renal; 10 µM unless noted 79.9% | CCRF-CEM leukemia; 10 µM unless noted 84.5% | MOLT-4 leukemia 68.7%

CCCN(CCC)S(=O)(=O)c1ccc(C(=O)O)cc1.CCCN(CCC)S(=O)(=O)c1ccc(C(=O)O)cc1.[Cl][Pt+2][Cl].[NH2-].[NH2-]
inactive: HCT-15 colon; 10 µM unless noted 87.8% | HT29 colon; 10 µM unless noted 42% | SNB-19 CNS; 10 µM unless noted 26.7% | PC-3 prostate; 10 µM unless noted 39.7% | EKVX NSCLC; 10 µM unless noted 44.8% | SN12C renal; 10 µM unless noted 12.4% | UO-31 renal; 10 µM unless noted 98.4% | TK-10 renal; 10 µM unless noted 109% | ACHN renal; 10 µM unless noted 13.4% | CAKI-1 renal; 10 µM unless noted 32.4% | A498 renal; 10 µM unless noted 91.5% | CCRF-CEM leukemia; 10 µM unless noted 50.4%
active: SNB-75 CNS; 10 µM unless noted 1.96% | U251 CNS; 10 µM unless noted -27.5% | SK-MEL-5 melanoma; 10 µM unless noted -91.2% | UACC-62 melanoma; 10 µM unless noted -90.2% | LOX IMVI melanoma; 10 µM unless noted -9.75% | SK-MEL-28 melanoma; 10 µM unless noted 1.28% | SK-MEL-2 melanoma; 10 µM unless noted -31.6% | MOLT-4 leukemia -2.08%

CC(C)(C)c1cc(-c2cc(-c3ccccc3)[nH]c(=O)c2C#N)cc(C(C)(C)C)c1
active: SNB-75 CNS; 10 µM unless noted -32% | U251 CNS; 10 µM unless noted -22% | CAKI-1 renal; 10 µM unless noted -11.5%
inactive: HCT-15 colon; 10 µM unless noted 56.6% | HT29 colon; 10 µM unless noted 88.8% | SNB-19 CNS; 10 µM unless noted 25.7% | PC-3 prostate; 10 µM unless noted 53.3% | SK-MEL-5 melanoma; 10 µM unless noted 74.5% | UACC-62 melanoma; 10 µM unless noted 68.3% | LOX IMVI melanoma; 10 µM unless noted 49.2% | SK-MEL-28 melanoma; 10 µM unless noted 78.5% | SK-MEL-2 melanoma; 10 µM unless noted 94.4% | EKVX NSCLC; 10 µM unless noted 34.2% | SN12C renal; 10 µM unless noted 30.7% | UO-31 renal; 10 µM unless noted 24.2% | TK-10 renal; 10 µM unless noted 27.6% | ACHN renal; 10 µM unless noted 23.3% | A498 renal; 10 µM unless noted 21.5% | CCRF-CEM leukemia; 10 µM unless noted 68.9% | MOLT-4 leukemia 70.9%

CCOC(=O)/C(F)=C/C1CC1C(c1ccccc1)c1ccccc1 (stereo not drawn)
inactive: HCT-15 colon; 10 µM unless noted 67% | HT29 colon; 10 µM unless noted 80.6% | SNB-75 CNS; 10 µM unless noted 90.4% | SNB-19 CNS; 10 µM unless noted 95.9% | U251 CNS; 10 µM unless noted 109% | PC-3 prostate; 10 µM unless noted 78.8% | SK-MEL-5 melanoma; 10 µM unless noted 88.9% | UACC-62 melanoma; 10 µM unless noted 65.1% | LOX IMVI melanoma; 10 µM unless noted 84.9% | SK-MEL-28 melanoma; 10 µM unless noted 103% | SK-MEL-2 melanoma; 10 µM unless noted 86.3% | EKVX NSCLC; 10 µM unless noted 86.5% | SN12C renal; 10 µM unless noted 98.8% | UO-31 renal; 10 µM unless noted 70.2% | TK-10 renal; 10 µM unless noted 101% | ACHN renal; 10 µM unless noted 98.9% | CAKI-1 renal; 10 µM unless noted 65.6% | A498 renal; 10 µM unless noted 87.9% | CCRF-CEM leukemia; 10 µM unless noted 85.4% | MOLT-4 leukemia 76.8%

CC/C(=C(/c1ccc(O)cc1)c1ccc(OCCN(C)C(=O)COCCOCCNC(=O)c2ccc3c(c2)CN([C@@H]2CCC(=O)NC2=O)C3=O)cc1)c1ccccc1
active: CCRF-CEM leukemia; 1 µM 9.04%
inactive: HCT-15 colon; 1 µM 105% | HCT-15 colon; 10 µM 106% | HT29 colon; 1 µM 96.6% | HT29 colon; 10 µM 86% | SNB-75 CNS; 1 µM 54.5% | SNB-75 CNS; 10 µM 34.7% | SNB-19 CNS; 1 µM 85.5% | SNB-19 CNS; 10 µM 75.5% | U251 CNS; 1 µM 98.3% | U251 CNS; 10 µM 90.8% | PC-3 prostate; 1 µM 49.6% | PC-3 prostate; 10 µM 39.3% | SK-MEL-5 melanoma; 1 µM 95.2% | SK-MEL-5 melanoma; 10 µM 84.1% | UACC-62 melanoma; 1 µM 93.1% | UACC-62 melanoma; 10 µM 91.6% | LOX IMVI melanoma; 1 µM 98% | LOX IMVI melanoma; 10 µM 97.2% | SK-MEL-28 melanoma; 1 µM 101% | SK-MEL-28 melanoma; 10 µM 97.5% | SK-MEL-2 melanoma; 1 µM 101% | SK-MEL-2 melanoma; 10 µM 93.5% | EKVX NSCLC; 1 µM 99.1% | EKVX NSCLC; 10 µM 93.4% | SN12C renal; 1 µM 96% | SN12C renal; 10 µM 85% | UO-31 renal; 1 µM 87.2% | UO-31 renal; 10 µM 87.7% | TK-10 renal; 1 µM 99.1% | TK-10 renal; 10 µM 91.2% | ACHN renal; 1 µM 104% | ACHN renal; 10 µM 101% | CAKI-1 renal; 1 µM 99.3% | CAKI-1 renal; 10 µM 95.5% | A498 renal; 1 µM 114% | A498 renal; 10 µM 110% | CCRF-CEM leukemia; 10 µM 12.9%

COc1c2c(cc3c1C(CCc1ccccc1)N(C)CC3)OCO2 (stereo not drawn)
active: HCT-15 colon; 10 µM unless noted 9.64% | HT29 colon; 10 µM unless noted -13.3% | SNB-75 CNS; 10 µM unless noted -1.4% | SNB-19 CNS; 10 µM unless noted 8.54% | U251 CNS; 10 µM unless noted -32.5% | SK-MEL-5 melanoma; 10 µM unless noted -98.2% | UACC-62 melanoma; 10 µM unless noted -24% | LOX IMVI melanoma; 10 µM unless noted -92% | SK-MEL-28 melanoma; 10 µM unless noted -5.44% | SK-MEL-2 melanoma; 10 µM unless noted -18.1% | SN12C renal; 10 µM unless noted 8.61% | A498 renal; 10 µM unless noted -15.4% | MOLT-4 leukemia 8.71%
inactive: PC-3 prostate; 10 µM unless noted 12.7% | EKVX NSCLC; 10 µM unless noted 16.1% | UO-31 renal; 10 µM unless noted 14.3% | TK-10 renal; 10 µM unless noted 33.5% | ACHN renal; 10 µM unless noted 14.9% | CAKI-1 renal; 10 µM unless noted 14.5% | CCRF-CEM leukemia; 10 µM unless noted 14.2%
